Test results as given in the supplement of paper PMC10933113.
Structures can show the parent of a compound that is named as a salt. ± gives the uncertainty stated by the source.

test system: THP-1; experiment: CD54 surface expression induction over DMSO control (% over DMSO); higher = stronger dendritic cell activation; conditions: exposure time: 24 h
Method: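 hCLAT-like CD54 and CD86 surface expression on THP1 cells after 24 h exposure at a single concentration (highest non-cytotoxic concentration, or 100-200 µM if not cytotoxic). Flow cytometry (iQue) was run on 5,000 live cells.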

**Q.** How did the “CD54 surface expression induction” value turn out when `ClC1=C(Cl)C(Cl)(Cl)C(Cl)=C1Cl` [Hexachlorocyclopentadiene] (200 µM) was run?
**A.** The value was 47.8 ± 5.2.

**Q.** How did the “CD54 surface expression induction” value turn out when `O=C(N/N=C/c1ccc([N+](=O)[O-])o1)c1cc([N+](=O)[O-])cc([N+](=O)[O-])c1O` [Nifursol] (200 µM) was run?
**A.** Its value is 24.5 ± 8.

**Q.** For `CCOC(=O)NC(=S)Nc1ccccc1NC(=S)NC(=O)OCC` [Thiophanate] (100 µM), which “CD54 surface expression induction” value is on record?
**A.** The value was 18.5 ± 4.7.

**Q.** Which “CD54 surface expression induction” value does the source give for `NCCc1ccc(O)cc1` [Tyramine] (100 µM) here?
**A.** Its value is -4.6 ± 1.1.

**Q.** For `Fc1ccc(Oc2ccnc3cc(Cl)cc(Cl)c23)cc1` [Quinoxyfen] (200 µM), which “CD54 surface expression induction” value is on record?
**A.** Its value is -12.7 ± 1.

**Q.** For `COc1ccc2[nH]cc(CCN(C(C)C)C(C)C)c2c1` [5-Methoxy-N,N-diisopropyltryptamine hydrochloride] (224.7 µM), which “CD54 surface expression induction” value is on record?
**A.** The value was -7.18 ± 11.

**Q.** How did the “CD54 surface expression induction” value turn out when `c1ccc(-c2cccc(-c3ccccc3)c2)cc1` [1,1':3',1''-Terphenyl] (200 µM) was run?
**A.** Its value is -8.04 ± 5.3.

**Q.** With `CCC(C)(c1ccc(O)cc1)c1ccc(O)cc1` [Bisphenol B] (200 µM) as the compound, how does the “CD54 surface expression induction” value read?
**A.** The value was 3.9 ± 0.67.

**Q.** For `O=[N+]([O-])c1ccc(Oc2ccc(C(F)(F)F)cc2[N+](=O)[O-])cc1` [Fluorodifen] (10 µM), which “CD54 surface expression induction” value is on record?
**A.** The value was -6.85 ± 4.5.

**Q.** How did the “CD54 surface expression induction” value turn out when `O=[N+]([O-])c1c(Cl)c(Cl)c(Cl)c(Cl)c1Cl` [Pentachloronitrobenzene] (100 µM) was run?
**A.** Its value is 14.3 ± 4.8.

**Q.** With `COc1ccc(C(c2ccc(OC)cc2)C(Cl)(Cl)Cl)cc1` [Methoxychlor] (200 µM) as the compound, how does the “CD54 surface expression induction” value read?
**A.** The value was 27.4 ± 9.6.

**Q.** With `Nc1ccc([N+](=O)[O-])cc1N` [4-Nitro-1,2-phenylenediamine] (100 µM) as the compound, how does the “CD54 surface expression induction” value read?
**A.** Its value is 7.46 ± 2.

**Q.** `CCc1cccc(CC)c1N(COC)C(=O)CCl` [Alachlor] (100 µM) was tested. Which “CD54 surface expression induction” value did it give?
**A.** Its value is 26.5 ± 9.3.

**Q.** For `CC(C)(C)C(=O)CCl` [1-Chloro-3,3-dimethyl-butan-2-one] (200 µM), which “CD54 surface expression induction” value is on record?
**A.** Its value is -19.8 ± 13.

**Q.** Which “CD54 surface expression induction” value does the source give for `CCS(=O)(=O)CCSP(=O)(OC)OC` [Demeton-S-methylsulphon] (10 µM) here?
**A.** The value was -8.94 ± 5.5.

**Q.** With `CC(C)Nc1ccc(Nc2ccccc2)cc1` [N-Isopropyl-N'-phenyl-p-phenylenediamine] (10 µM) as the compound, how does the “CD54 surface expression induction” value read?
**A.** Its value is 46.7 ± 2.8.

**Q.** For `CC(C)=CC1C(C(=O)OCc2coc(Cc3ccccc3)c2)C1(C)C` (centres undefined) [Resmethrin] (200 µM), which “CD54 surface expression induction” value is on record?
**A.** Its value is 19.8 ± 10.

**Q.** With `NNC(N)=S` [Thiosemicarbazide] (10 µM) as the compound, how does the “CD54 surface expression induction” value read?
**A.** Its value is -1.62 ± 1.6.

**Q.** For `O=C1C(Cl)=C(Cl)C(=O)C(Cl)=C1Cl` [Chloranil] (100 µM), which “CD54 surface expression induction” value is on record?
**A.** Its value is 17.4 ± 13.

**Q.** `C=C1C[C@@H]2[C@H](CC[C@]3(C)C(=O)CC[C@@H]23)[C@@]2(C)C=CC(=O)C=C12` [Exemestane] (100 µM) was tested. Which “CD54 surface expression induction” value did it give?
**A.** Its value is -0.45 ± 0.02.

**Q.** For `Cl/C=C\C[N+]12CN3CN(CN(C3)C1)C2` [Chloroallyl methenamine chloride] (10 µM), which “CD54 surface expression induction” value is on record?
**A.** Its value is 3.14 ± 2.9.

**Q.** Which “CD54 surface expression induction” value does the source give for `Cc1cc(C2CC2)nc(Nc2ccccc2)n1` [Cyprodinil] (200 µM) here?
**A.** Its value is 2.24 ± 3.2.

**Q.** For `OC[P+](CO)(CO)CO` [Tetrakis(hydroxymethyl)phosphonium SO4] (100 µM), which “CD54 surface expression induction” value is on record?
**A.** Its value is 8.38 ± 1.4.

**Q.** Which “CD54 surface expression induction” value does the source give for `O=C(O)c1ccc(=O)[nH]c1` [6-Hydroxynicotinic acid] (100 µM) here?
**A.** The value was -3.56 ± 0.01.

**Q.** Which “CD54 surface expression induction” value does the source give for `CCOP(=S)(OCC)SC(CCl)N1C(=O)c2ccccc2C1=O` (centres undefined) [Dialifor] (100 µM) here?
**A.** Its value is -4.61 ± 27.

**Q.** `ClC1=C(Cl)C2(Cl)C3C(Cl)C(Cl)CC3C1(Cl)C2(Cl)Cl` (centres undefined) [Chlordane] (200 µM) was tested. Which “CD54 surface expression induction” value did it give?
**A.** Its value is 27.9 ± 0.29.

**Q.** `O=C(O)c1ccccc1C(=O)Nc1cccc2ccccc12` [Naptalam*] (200 µM) was tested. Which “CD54 surface expression induction” value did it give?
**A.** Its value is 183 ± 32.

**Q.** With `c1cc(OCC2CO2)ccc1Cc1ccc(OCC2CO2)cc1` (centres undefined) [Bis[4-(glycidyloxy)phenyl]methane] (100 µM) as the compound, how does the “CD54 surface expression induction” value read?
**A.** The value was 6.35 ± 4.5.

**Q.** How did the “CD54 surface expression induction” value turn out when `CCCCNC(=O)OCC#CI` [Carbamic acid, butyl-, 3-iodo-2-propynyl ester] (10 µM) was run?
**A.** Its value is -5.33 ± 4.1.

**Q.** How did the “CD54 surface expression induction” value turn out when `CN(C)c1ccc(N(C)C)cc1` [*N,N,N',N'-Tetramethyl-p-phenylenediamine] (200 µM) was run?
**A.** The value was 91.8 ± 6.

**Q.** For `CS/C(C)=N\OC(=O)N(C)SN(C)C(=O)O/N=C(\C)SC` [Thiodicarb] (10 µM), which “CD54 surface expression induction” value is on record?
**A.** The value was -6.62 ± 5.

**Q.** `CCC(C)(CC)c1cc(NC(=O)c2c(OC)cccc2OC)on1` [Isoxaben] (200 µM) was tested. Which “CD54 surface expression induction” value did it give?
**A.** The value was -4.09 ± 5.1.

**Q.** With `CCOC(=O)CC(SP(=S)(OC)OC)C(=O)OCC` (centres undefined) [Malathion] (100 µM) as the compound, how does the “CD54 surface expression induction” value read?
**A.** The value was 3.59 ± 5.1.

**Q.** With `Nc1cc(Cl)ccc1O` [2-Amino-4-chlorophenol] (200 µM) as the compound, how does the “CD54 surface expression induction” value read?
**A.** Its value is 89.8 ± 6.4.

**Q.** Which “CD54 surface expression induction” value does the source give for `CCNc1nc(NC(C)(C)C)nc(SC)n1` [Terbutryn] (100 µM) here?
**A.** Its value is 1.12 ± 1.2.

**Q.** For `NNCc1ccccc1` (100 µM), which “CD54 surface expression induction” value is on record?
**A.** The value was -19.4 ± 21.

**Q.** `COP(=O)(OC)OC(Br)C(Cl)(Cl)Br` (centres undefined) [Naled] (100 µM) was tested. Which “CD54 surface expression induction” value did it give?
**A.** Its value is 3.64 ± 4.3.

**Q.** How did the “CD54 surface expression induction” value turn out when `CCC(C)(NC(=O)c1cc(Cl)c(C)c(Cl)c1)C(=O)CCl` (centres undefined) [Zoxamide] (10 µM) was run?
**A.** The value was 10.1 ± 25.

**Q.** For `CCOP(=S)(OCC)Oc1cnc2ccccc2n1` [Quinalphos] (200 µM), which “CD54 surface expression induction” value is on record?
**A.** The value was -1.41 ± 9.
